# Assay outcomes from PubChem BioAssay.
# PLK1 PBD inh – PLK1 (human) polo-box domain binding inhibition; P53350; Plk1 PBD binding of FITC phosphopeptide, fluorescence polarization; Potency, µM, without a hit: max response, negative = inhibition, most hits filed as inhibitors; 360,000 tested, 2.8% active; AID 720504; also: potency is read from the fitted curve at half-maximal effect; series mostly up to about 57 µM; nearly all actives have a fitted effect of over 65% in size
# Target sequence (P53350 whole entry, looked up, the tested form may be a part): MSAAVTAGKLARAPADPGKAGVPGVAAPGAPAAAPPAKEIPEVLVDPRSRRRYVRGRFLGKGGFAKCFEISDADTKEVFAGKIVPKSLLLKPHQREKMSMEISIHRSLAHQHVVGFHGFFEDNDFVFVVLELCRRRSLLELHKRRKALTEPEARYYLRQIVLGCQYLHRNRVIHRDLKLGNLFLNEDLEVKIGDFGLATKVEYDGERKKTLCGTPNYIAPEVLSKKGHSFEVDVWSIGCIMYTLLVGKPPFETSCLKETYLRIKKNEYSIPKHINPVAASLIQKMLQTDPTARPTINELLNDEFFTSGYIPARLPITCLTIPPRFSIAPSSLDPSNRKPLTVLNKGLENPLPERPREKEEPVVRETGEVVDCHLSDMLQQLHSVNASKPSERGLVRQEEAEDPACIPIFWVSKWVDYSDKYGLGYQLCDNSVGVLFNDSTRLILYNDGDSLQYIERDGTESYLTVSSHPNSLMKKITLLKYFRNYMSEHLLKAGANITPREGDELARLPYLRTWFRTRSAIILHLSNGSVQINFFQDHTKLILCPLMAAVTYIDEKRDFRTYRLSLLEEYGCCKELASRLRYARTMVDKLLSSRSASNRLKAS
# VDR inh – inhibitors of human vitamin D receptor; Potency, µM, without a hit: max response, negative = inhibition, usual class: inhibitors; 400,000 tested, 0.93% active; P11473; VDR-SRC2-3 peptide fluorescence polarization, 2 h; AID 504847; also: potency is read from the fitted curve at half-maximal effect
#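 The screen uses fluorescence polarization to detect compounds that interfere with recruitment of the SRC2-3 coactivator peptide to VDR; plates are read after 2 h at room temperature.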
# USP1 inh – USP1/UAF1 (human) deubiquitinase inhibition. 390,000 tested, 0.23% active. O94782. recombinant USP1/UAF1, Ub-Rhodamine cleavage fluorescence. Potency, µM (titrated, usually from 57.1 µM), inactives show at the highest dose activity change, negative = inhibition, hits mostly inhibitors; also: potency is read from the fitted curve at half-maximal effect; nearly all actives have a fitted effect of over 60% in size
#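 High-throughput fluorogenic screen: 1nM USP1/UAF1 complex, Ub-Rho substrate 150nM final, 50mM HEPES pH 7.8 with 0.5mM EDTA, 0.1 mg/ml BSA, 1mM TCEP and 0.01% Tween-20.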
# USP2a block – USP2a (human) protease inhibition; Potency, µM (doses to about 38.3 µM), inactives show at the top dose activity change, negative = inhibition, most hits filed as inhibitors; O75604; USP2 core, Ub-CHOP2 coupled fluorogenic reporter, 485/531; 330,000 tested, 0.01% active;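 also: potency is read from the fitted curve at half-maximal effect; plate controls were DMSO wells for no effect and full inhibition by NEM control for full effect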
#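 USP2 core (10nM final) preincubated 30min RT with compound in 20mM Tris-HCl pH 8.0, 2mM CaCl2, 2mM beta-mercaptoethanol, 0.05% CHAPS; 25nM Ub-CHOP2 plus 25nM reporter substrate added, fluorescence (Ex485/Em531) read after 60min.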
# FBPA coupling cs – inhibits coupling enzyme system, counter-screen for aldolase hits | activity change, negative = inhibition, % at 58.2 µM, hits read low | AID 2472 | coupling enzyme system counterscreen, AmpLite Red fluorescence | 290,000 tested, 0.67% active; in the data active = activity change below about -30%
#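 Coupling enzymes only (glyceraldehyde-3-phosphate) + compound, at 57.5 uM final, 10 min RT; add substrate/coupling/AmpLite Red mix, 20 min RT; fluorescence ex 525/em 598 nm. Actives flag coupling-system interference.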
# GALK inhibitor – inhibitors of human galactokinase; Purified GALK, Kinase-Glo residual ATP luminescence; Potency, µM (series often up to 57.5 µM), without a hit: at the highest dose activity change, negative = inhibition, actives largely listed as inhibitors; 270,000 tested, 0.007% active; AID 1868; also: potency is read from the fitted curve at half-maximal effect
#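 The enzyme phosphorylates galactose (100 uM) using ATP (35 uM); inhibition is detected as higher residual ATP, quantified by bioluminescence after 1 h reaction at room temperature, pH 8.0.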
# Numbers without * were called inactive; ? = inconclusive; . = no result given; ! = a repeat was not active. This is a sample that favours compounds with a hit; in the whole collection about 3.2% have one here. Unless noted, calls follow the shape of the dose curve; as a rule, active = well fitted curve in the direction sought with a large enough effect; inconclusive = small, poorly fitted or top-dose-only effect, or another doubt; inactive = no such curve, though single readings can be large; an effect the other way counts as inactive or inconclusive. Unless noted, % is scaled to controls: 0 for no effect and ±100 for the full control effect.
SMILES,PLK1 PBD inh,VDR inh,USP1 inh,USP2a block,FBPA coupling cs,GALK inhibitor
CCOC(=O)[C@]12Cc3cc(OC)ccc3[C@H]1N(CCC(=O)OC)C(=O)c1cc(OC)ccc12,13µM*,.,.,.,.,.
Cc1ccc(S(=O)(=O)Nc2ccc3c(c2)CC(=O)N([C@H](C)CO)C[C@@H](C)[C@H](CN(C)S(=O)(=O)c2ccccc2)O3)cc1,21µM*,?,7%,3%,.,.
CC(C)=CCOc1c2occc2cc2ccc(=O)oc12,27µM*,?,-22%,0%,-17,.
C=CCN1C(=O)NC(=O)/C(=C/c2cccn2C)C1=O,30µM*,9%,-16%,1%,-1,.
Cc1c(C(=O)O)cc(-c2ccccc2)n1Cc1ccccc1,-1%,-20%,-14%,2%,11,.
CN(C)C(=S)SC(=S)N(C)C,.,28µM*,.,.,-1,.
O=S(=O)(c1ccc(O)cc1)c1ccc(O)cc1,-2%,-7%,-1%,-1%,7,2%
O=C(CN1C(=O)S/C(=C\C=C\c2ccccc2)C1=O)Nc1ccccc1C(=O)O,19µM*,79µM*,?,-2%,1,-12%
COc1ccc(OCCOc2cccc(C=C3C(=O)NC(=O)NC3=O)c2)cc1,.,.,.,2%,4,-5%
Cn1cccc1/C=C1/C(=O)NC(=O)N(Cc2ccccc2)C1=O,?,?,-26%,3%,-4,-4%
CN1CC[C@@]23CCCCC2C1Cc1ccc(O)cc13 (some centres undefined),.,6%,.,.,2,.
COc1ccc(N2C(=O)/C(=C/c3ccc(OC)c(OC)c3)C(=O)NC2=S)cc1,7.5µM*,?,-9%,-1%,0,1%
Cc1cc(C)cc(N2C(=O)NC(=O)/C(=C\C=C\c3ccco3)C2=O)c1,1.7µM*,-22%,3%,3%,5,0%
Cc1ccc(N2C(=O)NC(=O)/C(=C\c3cccn3C(C)(C)C)C2=O)cc1,?,-8%,-17%,2%,0,-1%
O=C1NC(=O)N(CCC2=CCCCC2)C(=O)/C1=C/c1ccc(O)cc1,2.7µM*,?,-15%,3%,0,-2%
COCCNC(=O)c1c(NC(=O)c2ccco2)n(Cc2ccccc2)c2nc3ccccc3nc12,-6%,-16%,-19%,0%,-33*,-3%
O=C1OC(c2cc(I)c(O)c(I)c2)(c2cc(I)c(O)c(I)c2)c2ccccc21,.,20µM*,.,.,3,.
Clc1ccc(C(Cl)(Cl)Cl)c(Cl)c1,11µM*,1%,-21%,-1%,.,.
C=CCN1C(=O)NC(=O)/C(=C/c2ccoc2)C1=O,8.4µM*,-12%,-14%,?,2,2%
C=C1C(=O)OC2CC3(C)OC3CCC(C)=CC(OC(C)=O)C12 (centres undefined),-27%,71µM*,-18%,.,.,.
CCOc1ccc(N2C(=O)NC(=O)/C(=C/c3cnc(SC)nc3)C2=O)cc1,11µM*,40µM*,-18%,-5%,5,-2%
N#Cc1ccc(NC(=O)CN2CCCC2)cc1Cl,-17%,-12%,-19%,-5%,5,0%
CCS(=O)(=O)C1=NN2C(=N)/C(=C\c3ccc(OC(=O)c4ccco4)cc3)C(=O)N=C2S1,?,7%,-13%,0%,.,-2%
Cc1cc(C=C2C(=O)NC(=S)NC2=O)c(C)n1-c1ccc2c(c1)OCO2,2.7µM*,71µM*,-13%,-4%,-1,-6%
c1ccc(CCc2ccc3n2Cc2cnnn2-c2ccccc2-3)cc1,-10%,-11%,-29%,.,.,.
SMILES,PLK1 PBD inh,VDR inh,USP1 inh,USP2a block,FBPA coupling cs,GALK inhibitor
C=CCn1c(C)c(C=C2C(=O)NC(=O)NC2=O)c2ccccc21,27µM*,?,-19%,3%,-1,-9%
CCOc1ccc(N2C(=O)/C(=C\c3cccs3)C(=O)NC2=S)cc1,2.7µM*,6%,-20%,0%,-2,-2%
O=C1NC(=O)N(CC2CCCO2)C(=O)/C1=C/c1cccs1 (centres undefined),?,-11%,-22%,-1%,4,-2%
CC(C)n1c(=O)c(C=Nc2cccc([N+](=O)[O-])c2)c(O)n(CCc2ccccc2)c1=O,6%,-27%,-24%,-7%,0,1%
O=C1NC(=O)N(CCC2=CCCCC2)C(=O)/C1=C/c1cccs1,0.75µM*,?,13%,2%,5,-6%
O=c1oc2ccccc2c(O)c1C(c1ccccn1)c1c(O)c2ccccc2oc1=O,-8%,?,-10%,1%,8,.
CCN(CC)S(=O)(=O)c1ccc(C(=O)NC2CN3CCC2CC3)cc1 (centres undefined),5%,0%,-17%,-1%,-4,4%
CCOc1ccc(N2C(=O)/C(=C/c3ccco3)C(=O)NC2=S)cc1,1.3µM*,79µM*,22µM*,-2%,8,3%
[O]=[Sb]([OH])([OH])[c]1ccccc1,.,79µM*,.,.,.,.
CCN(CC)P(=S)(c1c(C)nc2ccccn12)c1c(C)nc2ccccn12,5.3µM*,?,-11%,0%,1,-1%
CSc1ncc(/C=C2/C(=O)NC(=O)N(c3ccc(C)cc3)C2=O)cn1,9.5µM*,40µM*,-12%,2%,4,-1%
Cn1c(O)c(C=NCCOc2ccc(Cl)cc2)c(=O)n(C)c1=O,-9%,-16%,6%,-1%,0,2%
Oc1cccc[c]1[Hg][Cl],.,5µM*,.,.,.,.
COCCCn1c(N)c(C(=O)Nc2ccccc2)c2nc3ccccc3nc21,-2%,?,?,-1%,-7,-6%
O=C1C2CC=CCC2C(=O)N1SC(Cl)(Cl)Cl (centres undefined),.,4µM*,.,.,.,.
CC(=O)N1Cc2cnnn2-c2ccccc2C1(C)C#N (centres undefined),0%,6%,-19%,.,.,.
O=C(C(Cc1ccccc1)NS(=O)(=O)c1ccc(F)cc1)N1CCC2(CC1)OCCO2 (centres undefined),5%,-5%,-7%,-8%,1,3%
NS(=O)(=O)c1ccc(-c2ccc(C=C3C(=O)NC(=S)NC3=O)o2)cc1,.,.,.,3%,0,.
C=CCN1C(=O)NC(=O)/C(=C/c2ccc(N(C)C)c(Br)c2)C1=O,6.7µM*,79µM*,-26%,1%,-6,0%
CCCCCCCCCCCCCCOS(=O)(=O)O,.,28µM*,.,.,10,.
CCCCn1c(NS(=O)(=O)c2ccccc2)c(C(=O)OCC)c2nc3ccccc3nc21,?,45µM*,22µM*,-22%,0,0%
Nc1ccc2nonc2c1[N+](=O)[O-],19µM*,-16%,32µM*,?,-16,0%
